Rows were chosen to be rich in hits. Some 16% of all compounds tested hit in one or more screens of this group.
uPA generation: qHTS for Inhibitors of Cell Surface uPA Generation. cell surface uPA generation assay, qHTS. Potency, µM (top dose mostly 38.3 µM), usual class: inhibitors. 330,000 tested, 0.31% active. AID 540303, 2011; active = well fitted inhibition curve with a large enough effect; inconclusive = small, poorly fitted or top-dose-only effect; inactive = no such curve, though single readings can be large or run the other way; tested in mouse RAW 264.7 cells; also: nearly all actives have a fitted effect of over 55% in size
miR-21 act: qHTS Assay for Modulators of miRNAs and/orActivators of miR-21; HeLa miR-21 FLuc reporter, luciferase, 48 h; 340,000 tested, under 10 active; Potency, µM (series often up to 38.3 µM), hits mostly activators;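 also: miR-21 action dims this reporter so a rising signal means less miR-21 action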
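Using DMEM plus 10% FBS, HeLa miR-21-FLuc cells are incubated with test compounds (final up to about 40uM) for 48 hours; firefly luciferase signal is then imaged following reagent-mediated lysis.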
DT40 TDP1 CPT: qHTS for Inhibitors of human tyrosyl-DNA phosphodiesterase 1 (TDP1): qHTS in cells in presence of CPT; 420,000 tested, 12% active; Potency, µM (titrated, usually from 46.2 µM), hits mostly inhibitors; AID 686979, 2013; chicken DT40 Tdp1-/-;hTDP1 cells + 20 nM CPT, ATP luminescence, 48 h; also: nearly all actives have a fitted effect of over 55% in size
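Chicken DT40 Tdp1-/- cells stably complemented with human TDP1 were seeded at 400 cells/well in medium containing 20 nM camptothecin, exposed to pin-transferred compounds, and grown at 37 °C for at least 48 hr. Viability was read as ATP luminescence.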
TDP1 block: qHTS Assay for Inhibitors of Tyrosyl-DNA Phosphodiesterase (TDP1). recombinant TDP1, AlphaScreen DNA substrate cleavage. Tyrosyl-DNA phosphodiesterase 1 (Homo sapiens), Q9NUW8. 350,000 tested, 0.28% active. AID 485290, 2010. Potency, µM (highest dose often 130 µM), usual class: inhibitors; also: nearly all actives have a fitted effect of over 40% in size
Target sequence (Q9NUW8 whole entry, looked up): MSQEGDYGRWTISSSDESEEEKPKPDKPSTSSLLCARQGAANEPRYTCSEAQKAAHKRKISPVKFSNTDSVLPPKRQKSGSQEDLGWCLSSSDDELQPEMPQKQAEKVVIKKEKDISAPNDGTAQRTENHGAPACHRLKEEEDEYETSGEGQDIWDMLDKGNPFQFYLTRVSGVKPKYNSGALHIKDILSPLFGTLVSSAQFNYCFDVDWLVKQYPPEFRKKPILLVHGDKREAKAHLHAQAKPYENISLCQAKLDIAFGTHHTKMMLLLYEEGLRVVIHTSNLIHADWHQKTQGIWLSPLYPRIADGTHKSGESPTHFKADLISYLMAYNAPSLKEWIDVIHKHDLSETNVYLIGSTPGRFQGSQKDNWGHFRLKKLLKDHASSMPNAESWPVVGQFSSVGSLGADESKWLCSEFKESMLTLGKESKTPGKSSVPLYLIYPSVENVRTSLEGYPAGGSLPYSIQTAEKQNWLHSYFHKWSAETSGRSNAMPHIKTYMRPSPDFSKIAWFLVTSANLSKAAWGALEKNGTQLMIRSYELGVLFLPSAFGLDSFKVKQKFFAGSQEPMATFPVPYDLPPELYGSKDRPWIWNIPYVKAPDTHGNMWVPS
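AlphaScreen read-out: signal falls as enzyme removes the 3' tyrosine-FITC from a 5'-biotinylated DNA oligo (15 nM, 5 min, RT). Enzyme was E. coli-made recombinant Tdp1 at 1 nM, exposed to compound for 15 min beforehand; beads 10 ug/ml, 10 min.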
DT40 TDP1 no CPT: qHTS for Inhibitors of human tyrosyl-DNA phosphodiesterase 1 (TDP1): qHTS in cells in absence of CPT. DT40 Tdp1-/- hTDP1 cells, no CPT, ATP luminescence, 48 h. 420,000 tested, 15% active. Potency, µM (top dose mostly 46.2 µM), hits mostly inhibitors; also: nearly all actives have a fitted effect of over 55% in size
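Compound effects on proliferation are scored in DT40 Tdp1-/-;hTDP1 cells in the absence of CPT. ATP levels (CellTiter-Glo luminescence) are recorded after a ≥48 hr, 37 °C incubation.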
Hits are given with their value; [ ] = remark or other dose. Unless noted, calls follow the shape of the dose curve; as a rule, active = well fitted curve in the direction sought with a large enough effect; inconclusive = small, poorly fitted or top-dose-only effect, or another doubt; inactive = no such curve, though single readings can be large; an effect the other way counts as inactive or inconclusive.

For O=C(NCc1cccnc1)c1ccc2sc([C@H]3C[C@H](O)[C@@H](CO)O3)nc2c1 the results were DT40 TDP1 CPT inactive and DT40 TDP1 no CPT inactive.
Screening Cc1cc(OCC(=O)OCC(=O)Nc2ccc(Cl)cn2)ccc1Cl returned uPA generation inactive, DT40 TDP1 CPT inactive and DT40 TDP1 no CPT inactive.
`COc1ccc(Cn2c(CO)cnc2SCc2ccccc2C)cc1` gave miR-21 act inactive, DT40 TDP1 CPT inconclusive, TDP1 block inactive and DT40 TDP1 no CPT inconclusive.
Screening CN(C)c1ccc(/C=C2\c3ccccc3-c3ccc(N(C)C)cc32)cc1 returned DT40 TDP1 CPT inactive and DT40 TDP1 no CPT inconclusive.
CC1CCN(Cc2c(C(=O)N/N=C/c3cc(Cl)ccc3O)nnn2-c2nonc2N)CC1 was read as uPA generation inactive, miR-21 act inconclusive, DT40 TDP1 CPT 4.6µM, TDP1 block inactive and DT40 TDP1 no CPT 5.8µM.
CN(Cc1cn(Cc2ccc(F)cc2)nn1)C1CN(Cc2cn(Cc3ccc(F)cc3)nn2)S(=O)(=O)C1 (configuration not stated) was read as DT40 TDP1 CPT inactive and DT40 TDP1 no CPT inactive.
Screening COc1ccc(Br)cc1CN1CCN(S(=O)(=O)Cc2ccccc2)CC1 returned uPA generation inactive, miR-21 act inactive, DT40 TDP1 CPT inconclusive, TDP1 block inactive and DT40 TDP1 no CPT 8.2µM.
`COc1ccc(CNC(=O)c2ccc(N3CCC4(CC3)CC(c3ccc(Cl)cc3)=NO4)c([N+](=O)[O-])c2)cc1` gave uPA generation inactive, DT40 TDP1 CPT inconclusive and DT40 TDP1 no CPT 0.92µM.
For N#Cc1c(NCc2ccccc2)ccnc1NCc1cccnc1 the results were uPA generation inactive, miR-21 act inactive, DT40 TDP1 CPT 23µM, TDP1 block inactive and DT40 TDP1 no CPT 8.2µM.
COc1cccc([C@@H]2CC=C(C(=O)O)CN2S(=O)(=O)c2ccc(C)cc2)c1 was read as uPA generation inactive, DT40 TDP1 CPT inconclusive, TDP1 block inactive and DT40 TDP1 no CPT inactive.
For CCC(Sc1nc2ccccc2c2nc(CCn3cncc3C)nn12)C(=O)Nc1cccc(OC)c1 (configuration not stated) the results were miR-21 act inactive, DT40 TDP1 CPT inconclusive, TDP1 block inactive and DT40 TDP1 no CPT inconclusive.
O=C(N[C@@H]1c2ccccc2CC[C@@H]1OCc1ccccc1)c1ccc(C(F)(F)F)cc1 was read as uPA generation inactive, DT40 TDP1 CPT inactive, TDP1 block inactive and DT40 TDP1 no CPT inactive.
Screening Cc1cccnc1-c1cccc2c1OC(CNC(=O)Cn1cncn1)C2 (configuration not stated) returned DT40 TDP1 CPT inactive[9.04 µM] and DT40 TDP1 no CPT inactive.
Screening CC(C)c1cccc(C(C)C)c1NC(=O)CNCc1ccccc1F returned uPA generation inactive, miR-21 act inactive, DT40 TDP1 CPT inconclusive, TDP1 block inactive and DT40 TDP1 no CPT inconclusive.
Screening CC(C)(C)c1ccc(C(=O)N2CCC(=O)N(C(COCc3ccccc3)Cc3ccccc3)CC2)cc1 (configuration not stated) returned uPA generation inconclusive, miR-21 act inactive, DT40 TDP1 CPT 15µM, TDP1 block inactive and DT40 TDP1 no CPT 21µM.
COc1cccc(C(=O)N2CCc3cc(OC)c(OC)cc3C2COc2ccc3c(C)cc(=O)oc3c2)c1 (configuration not stated) was read as miR-21 act inactive, DT40 TDP1 CPT inconclusive, TDP1 block inactive and DT40 TDP1 no CPT 10.3µM.
`COc1ccccc1CN1C[C@@H]2C[C@@H](c3cccc(C)n3)N3CCC[C@@]23C1=O` gave uPA generation inactive, miR-21 act inactive, DT40 TDP1 CPT inactive, TDP1 block inactive and DT40 TDP1 no CPT inactive.
For CC(C)C[C@H](NC(=O)c1nc[nH]c1C(=O)NCCNC(=O)OC(C)(C)C)C(=O)CNCCNC(=O)c1[nH]cnc1C(=O)N[C@@H](C)C(=O)OC(C)(C)C the results were uPA generation inactive, DT40 TDP1 CPT 23.1µM, TDP1 block inactive and DT40 TDP1 no CPT inconclusive.

Screening data: PubChem, National Center for Advancing Translational Sciences (NCATS)
